# Data: PubChem BioAssay
# Values joined by “and” are separate entries in the source; they are usually repeats but may differ in a detail not shown here. Equal values may be shown once. Records with an inconclusive call do not appear. Active and inactive are the calls of the source. Cut-off read from the data, not from the text of the source, unless noted: active = inhibition above about 80%; inactive = the rest.
# Key:
# [1] = growth inhibition, single agents and combos, LFS_MB_2R, cell-based, cisplatin combos, synergistic combos for chromothripsis tumors (AID 1671457); conditions: LFS_MB_2R medulloblastoma cells, stronger effect = higher value;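 note: cells exposed to compound for four days before readout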
# [2] = UWB1.289_BRCA1 ovarian cancer growth, cell-based, BGB or cisplatin combinations (AID 1671459); conditions: UWB1.289 BRCA1 ovarian carcinoma, drug combinations, stronger effect = higher value
# [3] = drug combination toxicity in non-malignant astrocytes – cell-based, BGB or cisplatin IC20 combos, cytotoxicity control for chromothriptic childhood tumor combination screen (AID 1671460); conditions: Human astrocytes, viability inhibition, drug combinations, at 0.5 µM, stronger effect = higher value;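 note: cells exposed to compounds for 96 hours before viability readout; 0% = vehicle and 100% = killing control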
# [4] = compounds altering HSF1 focus formation in cells – imaging, Selleck Cancer Library (AID 1347162; in the data active = plate-normalised HSF1 focus index below about 0.46); conditions: human cells, HSF1 nuclear foci imaging, at 10 µM; SSMD: measured here: HSF1 foci SSMD mean; cell count: measured here: cell number; plate-normalised HSF1 focus index: stronger effect = lower value
# [5] = blockers of cellular phospholipid synthesis – cell-based, LOPAC library, screen 4, primary screen (AID 1347384; call rule not given here); conditions: animal cells, phospholipid biosynthesis inhibition screen; at 10 µM
# [6] = liver-stage malaria parasite load reduction – cell-based, known kinase inhibitor set, luminescence, hepatoma host viability (AID 624392; call rule not given here;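 note: infected cells incubated roughly two days before readout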); conditions: Plasmodium liver stage in hepatoma cells, luciferase luminescence, concentration not given here; liver cell % of control: measured here: host liver cell viability; parasite % of control: stronger effect = lower value
# [7] = compounds altering circadian rhythm period length – cell-based, LOPAC library, luminescence reporter (AID 2774; call rule not given here;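 note: values are relative to mean of DMSO wells on each plate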); conditions: circadian reporter cells, at 7 µM, actives lie on both sides
# [8] = system: Hepatitis C virus NS3 helicase; test: blockers of NS3h binding to ssDNA – biochemical, fluorescence polarization, LOPAC1280 library, primary screen (AID 687035; in the data active = inhibition above about 37%); conditions: Purified HCV NS3 helicase, Cy5-dT15 ssDNA binding fluorescence polarization; stronger effect = higher value; concentration not given here
# [9] = compounds altering Cy5-DNA-NS3h complex signal – biochemical, LOPAC1280, artefact control for HCV NS3 helicase inhibitor project (AID 687037; call rule not given here); conditions: Cy5-DNA-NS3h complex fluorescence interference counterscreen
# [10] = galactose survival enhancers in mitochondrial complex I cybrids – cell-based, galactose medium, ATP luminescence, primary screen (AID 1645843;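 active = z-score of at least 1.8 in each of two replicates, scored against plate mean and spread of sample wells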;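 note: positive z means more ATP and so rescue of galactose-driven cybrid death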); conditions: complex I mutant cybrid cells, 72 h, stronger effect = higher value
# [11] = P. berghei load reduction in hepatocytes – cell-based, HepG2, luciferase luminescence, HepG2 viability, primary screen (AID 624349; in the data active = parasite load remaining mostly below about 12%, no sharp cut-off; inactive = mostly above about 10%;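 note: 100% = mean of DMSO negative control wells on the same plate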); conditions: P. berghei liver stage in HepG2, luciferase luminescence, concentration not given here; parasite load remaining: stronger effect = lower value; viability: measured here: HepG2 viability without parasites
# [12] = growth inhibition of DIPG cells – cell-based, MIPE4.0 library, CellTiter-Glo luminescence, qHTS (AID 1347066; cut-off not given, nearly all actives have AC50 up to about 30 µM;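 note: cells exposed to compound for 48 hours before readout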); conditions: SU-DIPG-VI viability, CellTiter-Glo ATP luminescence
# [13] = chitosan synthesis blockers in C. neoformans – flow cytometry, Cibacron Brilliant Red staining (AID 1347148; call rule not given here;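 note: compound exposure lasted three days at 37 degrees C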); conditions: Cryptococcus neoformans chitosan, stronger effect = lower value; at 10 µM unless noted
# [14] = measured here: combination with cisplatin, at 0.5 µM
# [15] = measured here: combination with cisplatin, at 5 µM
# [16] = BGB combination, concentration series, at 5 µM
# [17] = cisplatin combination, concentration series, at 5 µM
# [18] = measured here: combo with BGB IC20
# [19] = measured here: combo with cisplatin IC20
structure (smiles),measurement,setting,value
COc1ccc(C(=O)C2CCN(CC(=O)N(Cc3nc4c(c(=O)[nH]3)COCC4)CC3CC3)CC2)cc1,inhibition,[1]; at 0.5 µM,-24% (inactive)
same,inhibition,[1]; [14],-29.2%
same,inhibition,[1]; [15],-37.9%
same,inhibition,[2]; [16],1.7%
same,inhibition,[2]; at 0.5 µM,-0.47% (inactive)
same,inhibition,[2]; [17],18.5%
same,inhibition,[3],48.9% (inactive)
same,inhibition,[3]; [18],45.3%
same,inhibition,[3]; [19],49.7%
c1ccc2c(-c3cnn4cc(-c5ccc(N6CCNCC6)cc5)cnc34)ccnc2c1,SSMD,[4],-18.9
same,cell count,[4],2900
same,plate-normalised HSF1 focus index,[4],0.0271 (active)
Cc1nnc(C(C)C)n1C1CC2CCC(C1)N2CC[C@H](NC(=O)C1CCC(F)(F)CC1)c1ccccc1 (some centres undefined),SSMD,[4],0.747
same,cell count,[4],6250
same,plate-normalised HSF1 focus index,[4],1.04 (inactive)
same,outcome,[5],inactive
CC(=O)[C@]1(N)Cc2c(O)c3c(c(O)c2[C@@H](O[C@H]2C[C@H](O)[C@H](O)CO2)C1)C(=O)c1ccccc1C3=O,inhibition,[1]; at 0.5 µM,-4.05% (inactive)
same,inhibition,[1]; [14],-9.33%
same,inhibition,[1]; [15],67%
same,inhibition,[2]; [16],117%
same,inhibition,[2]; at 0.5 µM,13% (inactive)
same,inhibition,[2]; [17],128%
same,inhibition,[3],25.7% (inactive)
same,inhibition,[3]; [18],27.9%
same,inhibition,[3]; [19],27.1%
N=C1CCCN1Cc1[nH]c(=O)[nH]c(=O)c1Cl,inhibition,[1]; at 0.5 µM,-11.5% (inactive)
same,inhibition,[1]; [14],-21.1%
same,inhibition,[1]; [15],-54.2%
same,inhibition,[2]; [16],3.78%
same,inhibition,[2]; at 0.5 µM,4.18% (inactive)
same,inhibition,[2]; [17],25.3%
same,inhibition,[3],0.72% (inactive)
same,inhibition,[3]; [18],12.6%
same,inhibition,[3]; [19],-10.8%
CCN1CCN(Cc2ccc(NC(=O)c3ccc(C)c(NC(=O)c4cncc(-c5cccs5)c4)c3)cc2C(F)(F)F)CC1,liver cell % of control,[6],83.9%
same,parasite % of control,[6],74.7% (inactive)
NC1CCC(N[C@@H]2C[C@H]2c2ccccc2)CC1 (some centres undefined),inhibition,[1]; at 0.5 µM,-35.8% (inactive)
same,inhibition,[1]; [14],-40%
same,inhibition,[1]; [15],-27.2%
same,inhibition,[2]; [16],-9.67%
same,inhibition,[2]; at 0.5 µM,0.86% (inactive)
same,inhibition,[2]; [17],21.2%
same,inhibition,[3],11.2% (inactive)
same,inhibition,[3]; [18],8.8%
same,inhibition,[3]; [19],10.6%
CC(=O)Nc1ccc(C(=O)Nc2ccccc2N)cc1,inhibition,[1]; at 0.5 µM,-12.7% (inactive)
same,inhibition,[1]; [14],-6.43%
same,inhibition,[1]; [15],50.6%
same,inhibition,[2]; [16],68.5%
same,inhibition,[2]; at 0.5 µM,-2% (inactive)
same,inhibition,[2]; [17],75.2%
same,inhibition,[3],17% (inactive)
same,inhibition,[3]; [18],9.55%
same,inhibition,[3]; [19],26.2%
C=C1[C@H](CO)[C@@H](O)C[C@@H]1n1cnc2c(=O)[nH]c(N)nc21,inhibition,[1]; at 0.5 µM,-6.88% (inactive)
same,inhibition,[1]; [14],-11.9%
same,inhibition,[1]; [15],-13.1%
same,inhibition,[2]; [16],-20.8%
same,inhibition,[2]; at 0.5 µM,-14% (inactive)
same,inhibition,[2]; [17],-7.68%
same,inhibition,[3],-13.6% (inactive)
same,inhibition,[3]; [18],-16.4%
same,inhibition,[3]; [19],-16.1%
CN(NC(=O)CC(=O)NN(C)C(=S)c1ccccc1)C(=S)c1ccccc1,SSMD,[4],2.56
same,cell count,[4],6990
same,plate-normalised HSF1 focus index,[4],1.13 (inactive)
CCCc1c(OCCCOc2ccc(OCC(=O)O)cc2)ccc(C(C)=O)c1O,period change,[7],-0.235 h (inactive)
same,inhibition,[8],-1% (inactive)
same,fluorescence ratio (interference),[9],1 (inactive)
same,outcome,[5],inactive
same,z-score,[10],1.51 (inactive)
C[C@@H](O)[C@@H]1NC(=O)[C@H](CCCCN)NC(=O)[C@@H](Cc2c[nH]c3ccccc23)NC(=O)[C@H](Cc2ccccc2)NC(=O)[C@@H](NC(=O)[C@H](N)Cc2ccccc2)CSSC[C@@H](C(=O)N[C@H](CO)[C@@H](C)O)NC1=O,parasite load remaining,[11],22.8% (inactive)
same,viability,[11],81.5%
same,z-score,[10],0.6 (inactive)
COc1cc(/C=C(\C#N)C(=O)Nc2nnc(C(F)(F)F)s2)ccc1OCc1ccc(C(F)(F)F)cc1C(F)(F)F,inhibition,[8],-5% (inactive)
same,fluorescence ratio (interference),[9],1 (inactive)
same,outcome,[5],inactive
same,z-score,[10],0.35 (inactive)
O=C(NOCC(O)CO)c1ccc(F)c(F)c1Nc1ccc(I)cc1F (centres undefined),liver cell % of control,[6],81.2% and 75.1% and 63.7%
same,parasite % of control,[6],153% (inactive) and 268% (inactive) and 132% (inactive)
CC(C)(C(=O)NCC(F)(F)C(F)(F)F)C(=O)N[C@@H]1C(=O)Nc2ccccc2-c2ccccc21,outcome,[12],inactive
same,SSMD,[4],3.83
same,cell count,[4],7550
same,plate-normalised HSF1 focus index,[4],1.24 (inactive)
O=[N+]([O-])c1ccc(-c2nc(-c3ccc(F)cc3)c(-c3ccncc3)[nH]2)cc1,parasite load remaining,[11],29.6% (inactive)
same,viability,[11],67.5%
same,inhibition,[8],1% (inactive)
same,fluorescence ratio (interference),[9],1 (inactive)
same,outcome,[5],inactive
same,z-score,[10],-0.155 (inactive)
NS(=O)(=O)OC[C@@H]1C[C@@H](n2ccc3c(N[C@H]4CCc5ccccc54)ncnc32)C[C@@H]1O,outcome,[12],inactive
COc1ccc(CNC(=O)Nc2ncc([N+](=O)[O-])s2)cc1,parasite load remaining,[11],31.3% (inactive)
same,viability,[11],94.6%
same,SSMD,[4],1.38
same,cell count,[4],7050
same,plate-normalised HSF1 focus index,[4],1.08 (inactive)
C[N+](C)(C)CC(=O)O,outcome,[5],inactive
CNC(=O)c1ccc2c(C(=Nc3cccc(CN(C)C)c3)c3ccccc3)c(O)[nH]c2c1,outcome,[12],inactive
CN1CCN(c2ncc(-c3cc(Cl)cc(Cl)c3Cl)c(N)n2)CC1,outcome,[12],inactive
O=C(CCCCCCNC(=O)c1cnc(N(c2ccccc2)c2ccccc2Cl)nc1)NO,inhibition,[1]; at 0.5 µM,-16.9% (inactive)
same,inhibition,[1]; [14],-6.73%
same,inhibition,[1]; [15],81%
same,inhibition,[2]; [16],70.5%
same,inhibition,[2]; at 0.5 µM,15.1% (inactive)
same,inhibition,[2]; [17],83%
same,inhibition,[3],10.7% (inactive)
same,inhibition,[3]; [18],11.7%
same,inhibition,[3]; [19],14%
CNC(=O)[C@H](Cc1c[nH]c2ccccc12)NC(=O)[C@@H](CC(=O)NO)CC(C)C,fold fluorescence,[13],4.97 [at 128.7 µM] (inactive)
